A short description of the assay: growth inhibition of WT strain, primary screen, mitochondrial fusion inhibitor project, WT and mutant strains, chemical genetic (AID 1362). To be noted: mitochondrial fusion phenotypic screen, at 10 µM.
Where [1] appears, read: WT strain, growth inhibition, stronger effect = higher value.

The structures appear in SMILES notation. Out of some 190,000 compounds screened, about 4,000 (2.1%) were called active. Rule as the data show it: active = inhibition above about 58%; inactive = the rest, inconclusive results apart; tested in S. cerevisiae. What follows is part of a selection rich in actives, with near analogues and random picks from the rest.

Consider `N/C(=N\OC(=O)CCCC(=O)O)c1ncc(C(F)(F)F)cc1Cl`, for which the inhibition (commonly the change of the read-out against control, counted positive when it falls) was 9.89% (inactive) under setting [1] and 9.98% (mutant strain inhibition).
Consider `Cc1cc(C)n(-c2nnc(N3CCN(c4ccccc4)CC3)nn2)n1`, for which the inhibition by setting is: under setting [1], 12.1% (inactive); (mutant strain inhibition) 10.8%.
For `Cc1occc1C(=O)N1CCCc2ccccc21`, the inhibition runs as follows: under setting [1], -3.43% (inactive); (mutant strain inhibition) -8.66%.
Take `CCC(=O)Nc1nc2ccccc2n1Cc1ccccc1C`: the inhibition reads like this: under setting [1], 32.7% (inactive); (mutant strain inhibition) 38.1%.
The matching figures for `CCOCCCn1c(NN)nc2ccccc2c1=O`: 4.28% (inactive) and 1.61%.
In the same order, the values of `O=C(Nc1cccc(S(=O)(=O)Nc2ccc(Cl)cc2)c1)c1ccc2c(c1)OCCO2` are 63.7% (active) and 29.9%.
The matching figures for `Cn1nnnc1-c1cc(Cl)cc(Cl)c1`: 0.51% (inactive) and 21.3%.
In the case of `CC1CCN(C(=S)c2cccc([N+](=O)[O-])c2)CC1`, the inhibition is 7.85% (inactive) under setting [1] and 23% (mutant strain inhibition).
The matching figures for `CCOC(=O)/C(=C\c1ccc([N+](=O)[O-])cc1)C(=O)c1cc(C(C)=O)c(Nc2ccccc2)s1`: 84.2% (active) and 50.2%.
In the case of `C=CCN(CC=C)CCOc1ccccc1[N+](=O)[O-]`, the inhibition runs as follows: under setting [1], 1.42% (inactive); (mutant strain inhibition) 1.87%.
The matching figures for `CC/C(=N\NC(=S)NC(C)C)c1ccc(OC(F)F)cc1`: 32% (inactive) and 43.5%.
In the same order, the values of `COc1ccc(OC)c(C(=O)c2coc3ccc(OC)cc23)c1` are 80.9% (active) and 15.4%.
In the same order, the values of `CCC(C)(C)NC(=O)CN(C(=O)CCC(=O)Nc1cc(C)ccn1)c1ccc2c(c1)OCCO2` are 3.35% (inactive) and -3.2%.
As to `CCc1ccccc1NC(=S)N(CCN1CCCCCC1)Cc1ccco1`, the inhibition by setting is: under setting [1], -9.37% (inactive); (mutant strain inhibition) 22.4%.
On to `Fc1ccccc1C(c1nnnn1Cc1ccc2c(c1)OCO2)N1CCN(Cc2ccccc2)CC1` (stereo not given), for which the inhibition is 15.4% (inactive) under setting [1] and 18.9% (mutant strain inhibition).
In the same order, the values of `CC(=O)Nc1cc(C(=O)O)ccc1S(=O)(=O)c1ccc(Cl)cc1` are 8.84% (inactive) and 41.8%.
In the same order, the values of `CCC(=O)c1ccc(OCC(O)CN2CCN(c3cccc(C(F)(F)F)c3)CC2)cc1` (stereo not given) are 10.7% (inactive) and 17.1%.
The matching figures for `Cc1c(NC(=S)NCc2ccc(F)cc2)cccc1[N+](=O)[O-]`: 5.62% (inactive) and 3.03%.
With `Cc1ccc(COc2ccc(/C=N/NC(=O)CN3CCCCC3)cc2)cc1`, the inhibition was 0.04% (inactive) under setting [1] and -4.75% (mutant strain inhibition).
The matching figures for `CC(C)NC(=S)N1CCN(C(c2ccccc2)c2ccccc2)CC1`: 64.7% (active) and 29.4%.
The matching figures for `CCC(C)(C)NC(=O)CN(C(=O)C(=O)Nc1ccc2c(c1)OCCO2)C(C)(C)CC`: -7.46% (inactive) and 6.56%.
In the same order, the values of `CCCCCCOC(=O)NCC(O)c1ccccc1` (stereo not given) are -6.62% (inactive) and -10.2%.
Take `CC(C)(C)N(CC#CCC(O)(c1ccccc1)C1CCCC1)CCO` (stereo not given): the inhibition reads like this: under setting [1], -9.77% (inactive); (mutant strain inhibition) -9.45%.
In the same order, the values of `Cc1cccc(C)c1NC(=S)N(Cc1cccnc1)Cc1ccccc1Cl` are -4.3% (inactive) and -19.8%.
In the same order, the values of `Cc1cc(C)c(C2C3=C(Nc4c2c(C)nn4-c2ccccn2)c2ccccc2C3=O)c(C)c1` (stereo not given) are 78.7% (active) and 55%.
In the same order, the values of `CCN1CCN(CC(=O)c2cc(OC)c(OC)c(OC)c2)CC1` are -2.06% (inactive) and -0.71%.
Take `COc1ccc(NC(C)=O)cc1NC(=O)CN1CCN(c2ccccn2)CC1`: the inhibition is -13.6% (inactive) under setting [1] and -9.7% (mutant strain inhibition).
The matching figures for `Nc1ccc(Nc2ccccc2)cc1`: 74.9% (active) and 46%.
The matching figures for `CCn1c(N)c(Br)c(=O)[nH]c1=O`: -1.38% (inactive) and 6.81%.
In the same order, the values of `CN(NC(=O)C1CC(=O)N(c2ccccc2)C1)C1=NS(=O)(=O)c2ccccc21` (stereo not given) are -6.62% (inactive) and 8.77%.
For the compound `CC(C)(C)c1csc(NC2=NS(=O)(=O)c3ccccc32)n1`, the inhibition under setting [1] is -0.65% (inactive) and the inhibition (mutant strain inhibition) came to -32.5%.
In the same order, the values of `O=C(c1ccc(CSc2ccccc2)cc1)N1CCCCCC1` are 38.9% (inactive) and 19.1%.
In the same order, the values of `COC(=O)CSc1nccc(-c2cccs2)n1` are -15.2% (inactive) and 12.6%.
The matching figures for `Cc1cc(=O)[nH]c(SCC(N)=O)c1C#N`: 59.8% (active) and -65.4%.
Regarding `CCn1c(SCc2ccc(C)cc2)nnc1-c1nn(-c2ccccc2)ccc1=O`, the inhibition is 4.19% (inactive) under setting [1] and -13.4% (mutant strain inhibition).
In the same order, the values of `COc1cccc(NC(=O)COC(=O)CCOc2ccccc2OC)c1` are -0.47% (inactive) and -4.38%.
Consider `Cc1nn(-c2ccccc2)c2sc(C(=O)N(Cc3ccco3)C(C)C(=O)NC(C)(C)C)cc12` (stereo not given), for which the inhibition runs as follows: under setting [1], 68.7% (active); (mutant strain inhibition) 1.44%.
The matching figures for `CCCOc1ccc(C(=O)NCCc2ccccc2)cc1`: -6.25% (inactive) and -16.2%.
For the compound `O=C(NCc1ccccn1)Nc1ccc(F)cc1`, the inhibition was -29.6% (inactive) under setting [1] and -0.93% (mutant strain inhibition).
The matching figures for `O=C(CCn1ccc([N+](=O)[O-])n1)Nc1nccs1`: -14.4% (inactive) and 2.54%.
In the same order, the values of `Cc1cc(C)c2nc(NC(=O)c3ccc4c(c3)OCO4)sc2c1` are 14.1% (inactive) and -21.7%.
In the same order, the values of `COc1ccc(-c2nn(-c3ccccc3)cc2/C=N/Nc2ccccn2)cc1OC` are 60.2% (active) and 31.9%.
As to `Cc1cc2ccccc2n1CCC(=O)O`, the inhibition under setting [1] was 7.54% (inactive) and the inhibition (mutant strain inhibition) was 5.92%.
The matching figures for `Cc1cc(O)c(NC(=O)c2ccc(C)c([N+](=O)[O-])c2)cc1C`: -6.28% (inactive) and -4.47%.
For `O=[N+]([O-])c1ccc2[nH]c3c(c2c1)CCCC3O` (stereo not given), the inhibition under setting [1] was -3.98% (inactive) and the inhibition (mutant strain inhibition) stood at 12%.

(Values after PubChem BioAssay AID1362 (SRMLSC, 2008).)
